Screening data as filed in PubChem BioAssay.
NIH3T3 tox: Cytotoxic Profiling in NIH 3T3 Cell Line of Diverse Libraries Using Quantitative High-Throughput Screening | actives 4.3% (n = 94,000) | AID 1345082, 2018 | Potency, µM (doses to about 96.7 µM), for inactives: at the highest dose activity change, negative = cytotoxicity, most hits filed as inhibitors | NIH 3T3 viability, CellTiter-Glo ATP luminescence, 48-72 h; note: nearly all actives have a fitted effect of over 55% in size
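First NIH 3T3 cells are plated at 400 cells/well; next compound is pinned in; then plates incubate 48 or 72 hr at 37 °C; finally CellTiter-Glo is added and luminescence read after 10 min.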
HEK cytotox: Cytotoxic Profiling in HEK 293 Cell Line of Diverse Libraries Using Quantitative High-Throughput Screening; Potency, µM (titrated, usually from 115 µM), without a hit: at the highest dose activity change, negative = cytotoxicity, actives largely listed as inhibitors; HEK 293 viability, ATP luminescence (CellTiter-Glo), 48-72 h; actives 6.6% (n = 94,000); note: nearly all actives have a fitted effect of over 60% in size
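Cells seeded first (HEK 293, 250 cells/well), then compound added by pintool. Incubation ran 48 or 72 hr at 37 degree Celsius. CellTiter-Glo was added and luminescence imaged after 10 min at room temperature.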
hNpr1 antagonist: Natriuretic polypeptide receptor (hNpr1) antagonism - Primary qHTS. Atrial natriuretic peptide receptor 1 (Homo sapiens), P16066. HEK293 hNpr1 GloSensor cGMP, ANP-stimulated luminescence. AID 1347048, 2019. Potency, µM (top dose mostly 46.3 µM), for inactives: at the highest dose activity change, negative = inhibition, most hits filed as inhibitors. actives 1.6% (n = 76,000); calls by dose curve; note: nearly all actives have a fitted effect of over 60% in size
Target sequence (P16066 whole entry, looked up): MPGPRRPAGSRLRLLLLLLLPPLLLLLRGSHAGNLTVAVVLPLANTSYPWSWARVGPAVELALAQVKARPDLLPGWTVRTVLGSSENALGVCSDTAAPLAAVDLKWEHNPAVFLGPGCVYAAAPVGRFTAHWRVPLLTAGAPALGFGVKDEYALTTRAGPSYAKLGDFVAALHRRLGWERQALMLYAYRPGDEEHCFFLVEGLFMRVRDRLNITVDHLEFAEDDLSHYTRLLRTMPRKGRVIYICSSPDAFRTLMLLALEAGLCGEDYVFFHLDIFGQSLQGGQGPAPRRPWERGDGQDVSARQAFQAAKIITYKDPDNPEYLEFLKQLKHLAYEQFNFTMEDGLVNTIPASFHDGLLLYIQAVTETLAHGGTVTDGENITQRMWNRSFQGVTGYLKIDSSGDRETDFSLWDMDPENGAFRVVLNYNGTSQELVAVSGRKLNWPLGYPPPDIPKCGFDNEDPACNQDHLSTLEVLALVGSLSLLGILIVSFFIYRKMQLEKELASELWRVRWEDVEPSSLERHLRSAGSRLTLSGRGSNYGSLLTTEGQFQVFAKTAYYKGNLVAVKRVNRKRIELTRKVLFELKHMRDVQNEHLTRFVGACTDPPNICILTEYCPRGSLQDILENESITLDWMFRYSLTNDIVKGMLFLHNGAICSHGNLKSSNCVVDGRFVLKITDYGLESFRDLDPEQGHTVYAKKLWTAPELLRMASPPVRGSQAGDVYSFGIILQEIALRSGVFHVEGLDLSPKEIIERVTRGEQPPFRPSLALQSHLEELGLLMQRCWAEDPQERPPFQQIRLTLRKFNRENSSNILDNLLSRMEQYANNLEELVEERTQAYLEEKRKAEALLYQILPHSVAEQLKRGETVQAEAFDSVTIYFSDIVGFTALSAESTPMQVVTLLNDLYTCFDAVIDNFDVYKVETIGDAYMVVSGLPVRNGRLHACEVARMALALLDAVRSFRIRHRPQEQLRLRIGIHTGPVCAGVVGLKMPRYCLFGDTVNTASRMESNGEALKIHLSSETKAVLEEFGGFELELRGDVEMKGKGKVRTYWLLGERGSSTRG
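Compound pre-incubated 30 min at room temperature on GloSensor-loaded HEK293 cells stably carrying hNpr1 and the pGS-40F cGMP biosensor. Stimulation uses hNppA at 0.1 nM final; luminescence is taken at baseline and 20 min post-agonist.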
FLuc inh: Firefly luciferase inhibition profiling of diverse chemical library using quantitative high-throughput screening; Luciferin 4-monooxygenase (Photinus pyralis), P08659; purified P. pyralis luciferase, luminescence, biochemical; Potency, µM (titrated, usually from 115 µM), most hits filed as inhibitors; actives 2.5% (n = 76,000); note: nearly all actives have a fitted effect of over 65% in size
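FLuc 10nM, D-luciferin 10uM, ATP 10uM, Mg acetate 10mM, Tris acetate pH 7.5, Tween/BSA; cpd qHTS; enzyme added last; CCD luminescence.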
An asterisk follows results filed as active; [ ] = another dose, or the depositor's remark. In the library only some 11% were active in any assay of this set; here they are far more common. Unless noted, calls come from the whole dose curve; as a rule, active = well fitted curve in the direction sought with a large enough effect; inconclusive = small, poorly fitted or top-dose-only effect, or another doubt; inactive = no such curve, though single readings can be large; an effect the other way counts as inactive or inconclusive. % is set by controls: 0 for no effect and ±100 for the full control effect; potency is the fitted concentration of half-maximal effect.

How did CC(C)c1ccc(CNC(=O)CN2CC3CC(C2)[C@H]2CCCC(=O)N2C3)cc1 (some centres undefined) do in these assays?
NIH3T3 tox: -26%; HEK cytotox: -27%; hNpr1 antagonist: 0%; FLuc inh: inactive

Results for CCNC(=O)N1CCC(Oc2ccc(-c3noc(-c4ccccc4)n3)cc2)C1 (centres undefined) ?
NIH3T3 tox: inconclusive; HEK cytotox: 18µM*

Results for CCN1CCN(C(=O)c2cn3cc(-c4ccccc4)sc3n2)CC1 ?
NIH3T3 tox: inconclusive; HEK cytotox: -25%

Results for CCN1c2cc(C(=O)Nc3ccc(F)c(F)c3)ccc2C(=O)N2CCCCC21 (centres undefined) ?
NIH3T3 tox: inconclusive; HEK cytotox: 40µM*; hNpr1 antagonist: 0%; FLuc inh: inactive

Results for O=C(N[C@H]1CCN2C(=O)c3cc(/C=C/c4ccccc4)ccc3NC(=O)[C@H]12)c1cnccn1 ?
NIH3T3 tox: -29%[174 µM]; HEK cytotox: inconclusive; hNpr1 antagonist: -9%[70.6 µM]; FLuc inh: inconclusive

Results for O=C(NCc1ccc(F)cc1)c1ccnc(-c2nnc3ccc(Nc4ccccc4)nn23)c1 ?
NIH3T3 tox: 25µM*; HEK cytotox: inconclusive; hNpr1 antagonist: -27%; FLuc inh: inactive

Results for CN(C)CCNC(=O)c1nc2nc(-c3ccccc3)c(-c3ccccc3F)cc2n1C ?
NIH3T3 tox: 35µM*; HEK cytotox: 50µM*; hNpr1 antagonist: inconclusive; FLuc inh: inactive

What do the screens show for `COc1ccc(CCC(=O)N2CCC3(CCC3OC)CC2)cc1` (centres undefined)?
NIH3T3 tox: -23%; HEK cytotox: -17%

Results for O=C(Cc1ccc(N(Cc2ccc(F)cc2)C(=O)c2ccco2)cc1)NCc1ccc(F)cc1 ?
NIH3T3 tox: 40µM*; HEK cytotox: 25µM*; hNpr1 antagonist: -28%; FLuc inh: inactive

What do the screens show for `CC(Cc1cnccn1)NC(=O)c1ccc2nc(-c3ccc(F)cc3)cn2c1` (centres undefined)?
NIH3T3 tox: -7%; HEK cytotox: inconclusive; hNpr1 antagonist: 6%; FLuc inh: 40µM*

Results for COc1ccc(C(=O)N2CCCC(Cc3ncc(C)n3Cc3ccccc3)C2)c(OC)c1 (centres undefined) ?
NIH3T3 tox: -7%; HEK cytotox: -21%; hNpr1 antagonist: -3%; FLuc inh: 22µM*

What do the screens show for `O=C(NC[C@H]1COCc2nc3cc(F)ccc3n21)c1ccc(Cl)cc1`?
NIH3T3 tox: inconclusive; HEK cytotox: 71µM*; hNpr1 antagonist: -10%[70.6 µM]; FLuc inh: inactive

What do the screens show for `Cc1ccc(NC(=O)Cn2cccc2-c2nc(-c3ccccc3)no2)c(C)c1`?
NIH3T3 tox: inactive; HEK cytotox: 9%; hNpr1 antagonist: 6%; FLuc inh: inactive

What do the screens show for `O=C(c1ccc(C(F)(F)F)cc1)N1CCCC(C(=O)N2CCC(c3nc4ncccc4[nH]3)C2)C1` (centres undefined)?
NIH3T3 tox: -20%; HEK cytotox: -19%

How did Cc1ccc(-c2cn3c(n2)CO[C@@H](CNC(=O)CCC(=O)O)C3)cc1 do in these assays?
NIH3T3 tox: inactive; HEK cytotox: inactive; hNpr1 antagonist: -3%[70.6 µM]; FLuc inh: inconclusive

How did Cc1cccc(C)c1-c1cc(C(=O)NCc2ccc(C(F)(F)F)cc2)c2cnn(C)c2n1 do in these assays?
NIH3T3 tox: 14µM*; HEK cytotox: 22µM*

How did CCCNC(=O)N1CCCCC1CCn1cc(-c2ccccc2)nn1 (centres undefined) do in these assays?
NIH3T3 tox: -9%; HEK cytotox: inactive

How did OC[C@@H]1O[C@H](CN(Cc2cccc(Cl)c2)Cc2cccc(Cl)c2)C(N2CCOCC2)[C@@H]1O (some centres undefined) do in these assays?
NIH3T3 tox: -20%; HEK cytotox: -25%; hNpr1 antagonist: 1%; FLuc inh: inactive

How did Cc1ccc(Nc2ccnc(N3CCC(C(=O)Nc4ccccc4Cl)CC3)n2)cc1 do in these assays?
NIH3T3 tox: 40µM*; HEK cytotox: inconclusive

Results for COCCn1cc(C(=O)NC2CCCc3c2[nH]c2ccccc32)c2ccccc2c1=O (centres undefined) ?
NIH3T3 tox: inconclusive; HEK cytotox: 45µM*; hNpr1 antagonist: -6%; FLuc inh: inactive

How did COc1ccc2nc([C@H]3CCN(C(=O)c4ccccc4)C3)[nH]c2c1 do in these assays?
NIH3T3 tox: -14%[174 µM]; HEK cytotox: -15%[172 µM]; hNpr1 antagonist: 4%[70.6 µM]; FLuc inh: inactive

Results for CC(=O)NC1(C)CCN(Cc2cccc(-c3cccc(Cl)c3)c2)C1 (centres undefined) ?
NIH3T3 tox: inconclusive; HEK cytotox: 79µM*; hNpr1 antagonist: 2%[70.6 µM]; FLuc inh: inconclusive

What do the screens show for `COc1ccc(-c2ccc(C(=O)NCc3ccccc3F)c(Cl)c2)nn1`?
NIH3T3 tox: -30%; HEK cytotox: inconclusive

How did Cc1noc(C)c1CCC(=O)NC1CCCc2c1[nH]c1ccccc21 (centres undefined) do in these assays?
NIH3T3 tox: inconclusive; HEK cytotox: inconclusive; hNpr1 antagonist: -9%; FLuc inh: inactive

Results for COc1cccc(OCc2nc3c(n2Cc2ccccc2)C(=O)N(Cc2cccc(Cl)c2)CCN3)c1 ?
NIH3T3 tox: inconclusive; HEK cytotox: 25µM*; hNpr1 antagonist: -15%; FLuc inh: inactive

Results for CCCn1cc(-c2ccnc(NCc3cccc(C)c3)n2)c(C)n1 ?
NIH3T3 tox: inconclusive; HEK cytotox: inconclusive; hNpr1 antagonist: 8%; FLuc inh: inactive

Results for CCN(C)C(=O)CCc1c(C)nn(-c2cccc(C)c2)c1Oc1ccccc1 ?
NIH3T3 tox: 35µM*; HEK cytotox: 40µM*; hNpr1 antagonist: -21%; FLuc inh: inactive

What do the screens show for `COCCNC(=O)CNC(=O)c1ccc(-c2cnc3ccccc3c2)cc1`?
NIH3T3 tox: -20%; HEK cytotox: -12%

How did CN1CCN(Cc2nnc(C(=O)N3CCC[C@@H]3c3ccc(Br)cc3)n2Cc2ccccc2)CC1 do in these assays?
NIH3T3 tox: inconclusive; HEK cytotox: inconclusive; hNpr1 antagonist: -14%; FLuc inh: inactive

Results for CC(C)NC(=O)N1CCNc2cnc(Nc3cccc(F)c3)nc2C1 ?
NIH3T3 tox: inconclusive; HEK cytotox: inconclusive; hNpr1 antagonist: inconclusive; FLuc inh: inactive

How did CSc1ccc(CNC(=O)c2ccc3c(c2)N(C)C2CCCCN2C3=O)cc1 (centres undefined) do in these assays?
NIH3T3 tox: -23%; HEK cytotox: inconclusive; hNpr1 antagonist: -11%; FLuc inh: inconclusive

How did COc1ccc(C(=O)NC[C@H]2Cn3c(-c4ccc(Cl)cc4)cnc3CO2)cc1 do in these assays?
NIH3T3 tox: inconclusive; HEK cytotox: 100µM*; hNpr1 antagonist: inconclusive; FLuc inh: inconclusive

Results for CC(C)(C)C1CN(Cc2ccccc2)C(=O)c2cccnc2O1 (centres undefined) ?
NIH3T3 tox: -13%; HEK cytotox: inconclusive
